Assay outcomes (PubChem BioAssay)
These entries were drawn from the full list.
aSyn UTR act: Activators via SNCA 5'UTR binding, MLPCN | activity score, % (tested at 7.5 µM), hits read low | hit rate 7.1% among 300,000 | alpha-synuclein 5'UTR reporter, activators screen; in the data active = activity score below about -60%
An asterisk follows results filed as active.

SMILES	aSyn UTR act
CC(=O)c1c(C)[nH]c(C(=O)Nc2ccc(C)cc2Br)c1C	-131.1*
Cc1nc2ccc3nc(NC(=O)c4ccco4)sc3c2s1	-152.2*
CCOC(=O)C1CCCN(C(=O)c2ccc3oc(Cc4ccccc4)nc3c2)C1 (stereo not drawn)	-207.5*
Cc1occc1C(=O)OCC(=O)Nc1ccc(F)cc1	-62.3*
CSc1nsc(SCC(=O)Nc2ccccc2F)n1	-62.6*
COC(=O)CSc1nc2cc3c(cc2cc1C#N)OCO3	-200.9*
O=C(Nc1ncc(Cc2cccc(Cl)c2Cl)s1)C1CCCO1 (stereo not drawn)	-128.3*
O=C(NCc1ccccc1Cl)c1ccc2ccccc2n1	-120.8*
Cc1ccc(NC(=O)c2ccccc2)cc1OC(=O)c1ccccc1	-108.9*
S=C(c1ccc(-c2ccccc2Cl)o1)N1CCOCC1	-137.0*
CCOC(=O)Cn1ncc(-c2ccccc2)c1N	-128.9*
O=C(/C=C/c1ccco1)NC(=S)Nc1nc(-c2ccc(Cl)cc2)cs1	-76.2*
CN(C(=O)c1cccnc1)c1nnc(-c2ccccn2)s1	-97.9*
COc1ccc(C)cc1Nc1nc(N)c2ccccc2n1	-101.7*
O=c1c(C=NCc2ccccc2)c(NCc2ccccc2)nc2ccccn12	-65.6*
Cc1cccnc1NC(=O)c1ccc2c(c1)OCCO2	-172.3*
N#C/C(=C(/O)c1cc2ccccc2o1)c1nc2ccccc2s1	-119.5*
Cc1cccnc1NC(=S)NC(=O)c1oc2ccccc2c1C	-226.3*
N#C/C(=C\c1ccc(Cl)cc1)c1nc(-c2ccco2)cs1	-66.0*
CCNS(=O)(=O)c1ccc(NC(=O)Nc2ccccc2OC)cc1	-79.2*
CCOC(=O)CSC1=NC(=O)/C(=C/c2ccc(Br)cc2)S1	-61.9*
COc1cc(/C=N/Nc2ccc(F)cc2F)cc(OC)c1O	-63.3*
O=[N+]([O-])c1ccc(Cl)cc1Sc1nc2ccccc2o1	68.6
CN(C)c1ccc(NC(=O)c2ccc3nc[nH]c3c2)cc1	-125.6*
CC(NC(=O)c1cc(COc2cccc(C(F)(F)F)c2)on1)c1nccs1 (stereo not drawn)	-61.8*
SMILES	aSyn UTR act
CCOCCCNC(=O)C1CCN(Cc2ccc(OCc3ccccc3)c(OC)c2)CC1	-117.3*
O=C(Nc1ccc(N2CCOCC2)nc1)c1cccs1	-104.1*
Cc1cc(-c2ccccc2)nc(N/N=C/c2ccco2)n1	-125.8*
C/C(=N\NC(=O)c1ccc(Cn2cc(Br)cn2)o1)c1ccc(NC(=O)c2ccoc2C)cc1	-76.7*
COC(=O)c1ccc2nc(NC(=O)CSCC(=O)OCC(=O)c3ccccc3)sc2c1	-72.6*
CCc1cc2c(=O)n(-c3ccc(C)cc3)cnc2s1	-148.5*
O=C(/C=C/c1ccc(N2CCC(c3ccccc3)=N2)cc1)c1ccccc1	-66.8*
Cc1ccc(Nc2ncc3c(n2)CC(C)(C)CC3=O)cc1	-87.8*
NS(=O)(=O)c1ccc(N/C=C/C(=O)c2ccc(Br)cc2)cc1	-108.1*
O=C(NCc1cccnc1)c1cc(-c2ccco2)on1	-71.5*
Fc1cccc2sc(Nc3nc4ccccc4s3)nc12	-308.8*
Cc1cc(=O)oc2cc(NC(=O)c3cccc(S(C)(=O)=O)c3)ccc12	-97.1*
O=C(Cn1nnc(-c2ccc(OCc3ccccc3F)cc2)n1)N1CCOCC1	-69.8*
CCOc1ccc(C(=O)NCCc2ccccc2)cc1	61.1
Oc1ccc(-c2nc3ccccc3s2)c(O)c1	-145.4*
Cc1ccc(Cn2ccc(-c3cnc(-c4ccccc4)s3)n2)cc1	-128.1*
O=C(/C=C/c1ccccc1)NC(=S)Nc1ccccc1O	-242.0*
c1ccc(-c2nnc(-c3ccccn3)nc2NC2CCCCC2)cc1	101.2
CC(=O)Nc1cc(-c2nc3ccccc3o2)ccc1Cl	-77.1*
COc1ccc(-c2nnc(NC(=O)c3ccc(S(=O)(=O)N4CCc5ccccc5C4)cc3)o2)cc1	73.2
Cn1cccc1C(=O)C(=O)Nc1ccc(Cl)cc1	-119.4*
O=[N+]([O-])c1ccc(-c2cnc(SCc3ccccc3Cl)[nH]2)cc1	-88.7*
COc1cccc(/C=N/Nc2ccc(Cl)nn2)c1OC	-155.4*
CC(=O)c1cccc(NC(=S)NC(=O)c2cncc(Br)c2)c1	-108.9*
COc1ncnc2c1oc1ccccc12	-71.0*
SMILES	aSyn UTR act
CCC1CCCCN1CC(O)Cn1c2ccccc2n2c(=O)cc(C)c(C#N)c12 (stereo not drawn)	-63.8*
CCOc1ccc(-c2nnc(-c3cccs3)o2)cc1OCC	-86.0*
COc1ccc(C)cc1NC(=O)CNC(c1ccccc1)c1ccc(C)cc1 (stereo not drawn)	103.5
Cc1ccc(-c2csc(Cc3nc(-c4ccc5c(c4)CCC(=O)N5)cs3)n2)cc1	-124.4*
Cc1ccc(/C(N)=N/OC(=O)Cc2ccccc2)cc1	-130.1*
C(=N\Nc1nc(-c2ccccc2)cs1)/c1cccnc1	-338.9*
Cc1nc2ccccc2c(=O)n1/N=C1\C(=O)N(C)c2ccccc21	-83.2*
CCC(=O)Nc1ccccc1C(=O)C(=O)Nc1ccccc1	-69.5*
Fc1ccccc1NC(=S)N/N=C/c1ccccc1Br	-247.5*
CC(=O)/C=C/c1ccccc1Oc1c(F)c(F)nc(F)c1F	-93.7*
O=C(NC1CCCC1)c1cc(-c2cccs2)on1	-342.7*
COc1ccc(NC(=O)c2cc3cc(OC)ccc3oc2=N)cc1	-63.1*
CCOc1cccc(OCCOc2ccccc2[N+](=O)[O-])c1	-110.3*
Cc1ccc(OCCCCCN2CCOCC2)c(Cl)c1	-73.7*
Cc1cc(C(=O)CN2CCCCC2)c(C)n1-c1ccc(F)cc1	-128.9*
COc1ccc(CNC[C@@H](CCCCN(C)Cc2ccc(OC)cc2)N2C[C@H](c3ccccc3)N(CCc3ccc(Cl)c(Cl)c3)C(=O)C2=O)cc1	92.2
O=C1CCN(Cc2ccccc2)CCN1CCOc1ccccc1	-99.3*
Cc1ccc(NC(=O)/C=C/c2ccc([N+](=O)[O-])s2)c(C)c1	-93.0*
O=C1c2ccccc2C(=O)N1CCOc1cccc(Br)c1	-71.2*
O=C(Nc1nc(-c2nc3ccccc3s2)cs1)C1CC1	-95.6*
Cc1ccc(C(=O)Nc2ccccc2Cl)cc1	-128.7*
Cn1c(=O)c(C(=O)NCc2ccccc2)c(O)c2ccccc21	-74.0*
Cc1ccc(NC(=O)Nc2cccs2)nc1	-168.3*
O=C(Nc1cccc(Br)c1)c1cc2ccccc2o1	-184.3*
COc1cc(C(=O)Nc2ccc3c(c2)OCCO3)ccc1OC(F)F	-153.3*
SMILES	aSyn UTR act
Cc1ccc(NC(=O)Nc2ccc(Cl)cn2)cc1	-147.1*
O=C(Nc1ccc(Cc2ccncc2)cc1)C1CCC(N2C(=O)C3C4C=CC(C5CC45)C3C2=O)CC1 (stereo not drawn)	-62.4*
CC1CC2(C)Oc3ccccc3CC2C(C)C1CNCCCN(C)C (stereo not drawn)	105.5
C/C(=N\NC(=O)COc1ccccc1-c1ccccc1)c1ccccn1	114.0
O=C1N=C(N2CCCCC2)S/C1=C\c1ccccc1F	-143.0*
Cc1ccc(NC(=S)Nc2cccc3cnccc23)cc1	-102.3*
Cc1cc2nc(-c3ccc(SCC(=O)Nc4ccc(S(=O)(=O)N5CCCC5)cc4)nc3)[nH]c2cc1C	-147.1*
CC(C)c1ccc(N(C(=O)c2cc3ccccc3oc2=O)C2C=CS(=O)(=O)C2)cc1 (stereo not drawn)	-122.5*
CC(C)COc1ccc(-c2nnn(CC(=O)N3CCCC3)n2)cc1	-89.4*
CSc1ccccc1-c1nc(-c2ccncc2)no1	-194.6*
Cc1oc2c(c1C(=O)c1ccc(Cl)cc1)C(=O)C(=O)c1ccccc1-2	-87.0*
COC(=O)c1ccc(COc2cc(C)ccc2C)o1	-148.7*
COc1ccc2c(c1)Cc1sc(NC(=O)c3cccnc3)nc1-2	-63.0*
